Rows were chosen to be rich in hits. Some 5.6% of all compounds tested hit in one or more screens of this group.
H9c2 protect = cardioprotection against H2O2-induced cell death, primary screen, uHTS, H9c2 cells, ATPLite luminescence; 0.63% of 360,000 active; protection from H2O2 cell death, % at 20 µM; H9c2 cardiomyocytes, H2O2 injury protection, 2 h;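 active means compounds giving at least 50% protection of heart cells from peroxide-induced death in the single-dose screen, raw or plate-pattern-corrected value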;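 further: 0% = DMSO wells with peroxide and 100% = DMSO wells without peroxide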
PHOSPHO1 inh = PubChem AID 1565 | 1.1% of 290,000 active | inhibition, % at 13.3 µM | recombinant PHOSPHO1, absorbance phosphatase assay; in the data active means inhibition above about 60%
Target sequence (Q8TCT1 whole entry, looked up): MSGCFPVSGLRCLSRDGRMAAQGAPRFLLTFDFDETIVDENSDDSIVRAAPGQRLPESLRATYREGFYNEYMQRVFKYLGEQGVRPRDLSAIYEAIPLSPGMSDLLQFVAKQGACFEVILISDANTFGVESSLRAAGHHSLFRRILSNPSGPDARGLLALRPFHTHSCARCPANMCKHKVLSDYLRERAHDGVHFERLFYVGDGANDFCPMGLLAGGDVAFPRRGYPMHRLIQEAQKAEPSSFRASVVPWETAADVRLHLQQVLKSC
PfGluPho inh = PfG6PD enzyme inhibitors, primary screen, biochemical, fluorescence intensity, uHTS; PfGluPho enzyme, NADPH resazurin-diaphorase fluorescence; AID 504690, 2011; inhibition, % at 20 µM; glucose-6-phosphate dehydrogenase-6-phosphogluconolactonase (Plasmodium falciparum 3D7); 0.78% of 350,000 active;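 active means inhibition reaching at least a set limit at 20 µM in the primary screen, cut at about 59% in these data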;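 further: 0% = DMSO wells with substrate and 100% = DMSO wells lacking glucose-6-phosphate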
ALR inh = inhibitors of human ALR sulfhydryl oxidase, primary screen, biochemical, H2O2 detection, HRP-luminol luminescence, single point. FAD-linked sulfhydryl oxidase ALR (Homo sapiens), P55789. purified ALR, DTT oxidation. inhibition, % (no concentration beside the values). 3.8% of 290,000 active;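 active means mean replicate inhibition above about 79%, with every replicate also reaching it, limit read from the data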
Target sequence (P55789 whole entry, looked up): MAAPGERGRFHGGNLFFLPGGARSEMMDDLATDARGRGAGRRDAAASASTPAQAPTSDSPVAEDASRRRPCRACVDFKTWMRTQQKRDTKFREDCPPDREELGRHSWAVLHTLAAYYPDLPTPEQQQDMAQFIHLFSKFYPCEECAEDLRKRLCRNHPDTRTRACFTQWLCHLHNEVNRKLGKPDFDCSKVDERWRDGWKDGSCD
PfM18AAP inh = PfM18AAP inhibitors, malaria aminopeptidase, primary screen, biochemical, QFRET, recombinant enzyme. AID 1822, 2009. H-Glu-NHMec fluorogenic cleavage. M18 aspartyl aminopeptidase (Plasmodium falciparum 3D7). inhibition, % at 7.35 µM. 1.2% of 290,000 active;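 active means inhibition above the campaign mean inhibition over all tested compounds plus 3 SD, cut at about 28% in these data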;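 further: 0% = plate median of test compound wells and 100% = 2 mM ZnCl2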
Starred values were filed as active, the others as inactive; · = no result shown.

SMILES	H9c2 protect	PHOSPHO1 inh	PfGluPho inh	ALR inh	PfM18AAP inh
CC(C)NC(=O)Nc1cccs1	7	16	31	97*	3
Fc1cccc(Cl)c1CNC(c1ccccc1)c1ccccc1	-20	16	-18	1	6
CN(C)S(=O)(=O)c1cccc(NC(=O)c2cccc(N3C(=O)CCC3=O)c2)c1	-1	·	-6	·	·
O=C(N/N=C/c1sc(=O)n(-c2ccccc2)c1Cl)c1ccncc1	6	3	5	98*	6
CCCCCC(=O)N1C[C@@H](O)[C@H](n2cc(COC(=O)c3ccccc3)nn2)C[C@@H]1c1ccc(OC)cc1	2	·	14	·	·
CCOCc1cnc(C)nc1NCC(=O)c1c(C)n(C)c2ccc(OC)cc12	12	92*	5	·	12
S=C(NCCc1ccccc1)N/N=C/c1cccc(Cl)c1Cl	-11	-6	15	11	-2
NS(=O)(=O)c1ccc(N/N=C/c2ccc(O)cc2O)c([N+](=O)[O-])c1	5	-12	1	21	14
N#Cc1ccc(COC(=O)CSc2nnc(N)s2)cc1	0	-4	-1	97*	-9
COC(=O)CSCC(=O)Nc1nnc(-c2cccc(C)c2)s1	1	-2	-7	11	4
COC(=O)CNC(c1ccccc1)c1cc(Br)ccc1N (stereo unspecified)	4	33	-12	99*	-15
CN1CCN(C2=C(NS(=O)(=O)c3ccccc3)C(=O)c3ccccc3C2=O)CC1	-13	-4	18	-16	9
CN(Cc1c(C(=O)N/N=C/c2ccccc2O)nnn1-c1nonc1N)C1CCCCC1	43	·	-9	·	·
Cc1cc(=O)[nH]c(SCC(=O)Nc2c(C)n(C)n(-c3ccccc3)c2=O)c1C#N	7	·	-8	·	·
COc1ccc(/C=C(/NC(=O)c2ccco2)C(=O)N2CCCCCC2)cc1OC	1	23	-11	3	-1
COC(=O)C1(Cc2ccc(O)cc2)OC(=O)C(O)=C1c1ccc(O)cc1 (stereo unspecified)	-3	8	11	99*	·
NC(=O)c1ccsc1NC(=O)CCS(=O)(=O)c1ccc(Cl)cc1	0	·	7	·	·
CCCNC(=O)c1ccc2c(=O)c(O)c(C)[nH]c2c1	6	40	1	73	·
COc1ccc(OC)c(/C=C2\SC(=S)N(Cc3cccnc3)C2=O)c1	3	8	4	-18	-4
CC(=O)Nc1ccc2c(c1)[nH]c(=O)c1ccccc12	75*	·	7	·	·
C[C@H](NS(=O)(=O)c1ccc(F)cc1)C(=O)OCC(=O)c1c(N)n(C)c(=O)n(C)c1=O	9	·	-11	4	·
O=C(Cn1cnc2ccccc2c1=O)NCCC(=O)N1CCN(c2ccccc2)CC1	-3	-15	-4	96*	-6
Cc1ccccc1NCc1ccc([N+](=O)[O-])s1	-6	·	6	·	8
O=C(COc1ccc(Cl)cc1Cl)NNC(=S)Nc1ccc(F)cc1	-15	71*	-13	65	-5
O=C1CSC(=NC2CCCCC2)N1	-2	2	-11	98*	7
SMILES	H9c2 protect	PHOSPHO1 inh	PfGluPho inh	ALR inh	PfM18AAP inh
FC(F)(F)c1ccccc1Nc1nccs1	-2	95*	30	39	-7
C/C(Cn1cnc([N+](=O)[O-])n1)=N\NC(=O)c1ccccc1O	11	13	11	-20	18
CCNC(=S)NNC(=O)C(c1ccccc1)c1ccccc1	-3	-113	-12	11	6
O=C(O)/C=C/C(=O)Nc1ccc(C2(c3ccc(NC(=O)/C=C/C(=O)O)cc3)c3ccccc3-c3ccccc32)cc1	6	29	-41	98*	8
COC(=O)Nc1ccc2c(c1)Nc1ccccc1CC2	0	44	25	98*	10
O=C(Cc1ccc(Br)cc1)N1CCOCC1	3	8	9	·	-11
COc1cccc(-c2cnc3c(NC=O)cc(-c4cccc(NC(C)=O)c4)cn23)c1	64*	·	·	·	·
CC(=O)c1ccc(OCC(=O)OCC(=O)NCc2ccco2)cc1	6	·	-20	3	·
O=C(O)c1cccc(N/N=C/c2ccc(-c3ccccc3)cc2)c1	-10	27	-11	·	1
CN1CCN(C(=O)c2ccc3c(=O)n(Cc4ccco4)c(=S)[nH]c3c2)CC1	4	69*	13	·	7
Cc1ccc(NNC(=O)c2c(C)noc2C)cc1Cl	-6	-119	16	53	30*
O=C(N/N=C/c1cc([N+](=O)[O-])ccc1O)c1cccc(NC(=O)c2cccc(Cl)c2)c1	56*	31	-31	-2	-4
O=C(Cc1ccc(Br)cc1)N(Cc1ccccc1)c1ccccn1	2	63*	3	-1	5
Cc1cc(C)c(NC(=O)CN(C)C(=O)C2CC(=O)N(c3cccc4ccccc34)C2)c(C)c1 (stereo unspecified)	1	·	-2	·	·
CCCCNC(=O)c1cn(-c2ccc(OCC)cc2)c(=O)c2cc(OC)c(OC)cc12	65*	14	-15	-30	-6
O=C(CSc1nc(O)cc(=O)n1-c1ccccc1)c1ccc(Br)cc1	5	2	-4	98*	-5
S=c1[nH]nc(-c2ccc3ccccc3n2)n1-c1ccc(Cl)cc1	-13	1	36	4	3
CN(C)c1ccc(/C=N/NC(=O)C[n+]2ccccc2)cc1	7	·	1	99*	·
COc1cc(/C=N/NC(=S)N/N=C/c2cc(OC)c(OC)c(OC)c2)cc(OC)c1OC	0	-1	5	88*	10
CC(=O)c1[nH]c(C)c(C(=O)N2CCCC(Nc3cccc(F)c3)C2)c1C (stereo unspecified)	-3	12	-5	75*	-7
COC(=O)CCSCC(=O)Nc1ccc(C)c(S(=O)(=O)N2CCCCC2)c1	-2	40	-8	99*	6
O=C(NCc1ccccc1)C(=O)NCC(c1ccco1)N1CCN(c2ccccc2F)CC1 (stereo unspecified)	4	46	9	-5	7
CC(=O)OCC1=C(C(=O)O)N2C(=O)C(NC(=O)c3ccc(COc4c(C)cccc4Cl)o3)C2SC1 (stereo unspecified)	-3	-26	-2	98*	16
O=C1C=CC(=O)N1CCCCCCN1C(=O)C=CC1=O	·	-9	95*	31	-113
CNc1ncnc(Sc2nc(N)nc3nc[nH]c23)c1[N+](=O)[O-]	-2	·	12	·	·
O=C1CC(c2ccc3c(c2)OCO3)Sc2nc3ccccc3n21 (stereo unspecified)	-16	97*	-20	4	-2

Screens: PubChem, several laboratories
